From PubChem BioAssay
Hits are enriched below; roughly 3% of the tested compounds scored in any of these assays.
KKLEB tox – reduces viability of KKLEB cystic fibrosis airway cells | KKLEB CF airway cells viability, ATPlite luminescence, overnight; hits give low values; cells stimulated with P. aeruginosa culture filtrate | activity change (cytotoxicity), % at 5 µM | 360,000 compounds, 0.36% hits;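 active = corrected activity change at or below -50% at 5 µM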
CF NFkB block – cystic fibrosis NF-kB activation inhibition; inhibition, % at 5 µM; AID 588850; 360,000 compounds, 0.86% hits; KKLEB NF-kB-GFP reporter, PAF-induced, GFP fluorescence overnight;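 active = at least 50% inhibition at 5 µM, scaled per plate between neutral and stimulator controls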;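 also: PAF is a Pseudomonas aeruginosa culture filtrate used as stimulus; plate controls were PAF-stimulated DMSO wells for no effect and unstimulated DMSO wells for full effect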
MITF TRPM1 inh – MITF TRPM1 promoter inhibition in SK-MEL-5 cells. SK-MEL-5 TRPM1 promoter luciferase, 24 h. inhibition, % at 12.5 µM. 330,000 compounds, 0.83% hits. AID 488899;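 active = mean inhibition across replicates of 60% or more, whatever share of single replicates reaches that level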
Peg3 prom inh – reduces Peg3 promoter-driven luciferase expression in HeLa; HeLa PEG-Prom luciferase reporter, luminescence, overnight; inhibition, % at 20 µM; 360,000 compounds, 1.7% hits; AID 588405;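 active = inhibition of at least 50% at 20 µM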
LMP1 NFkB inh – reduces LMP1-driven NF-kappaB luciferase signal. inhibition, % at 12.5 µM. LMP1-induced NF-kappaB luciferase reporter cells, luminescence. AID 504558. 350,000 compounds, 0.69% hits; in the data active = inhibition above about 41%;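 also: 0% = neutral control wells and 100% = reference inhibitor control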
HIF-2a inh – blocks HIF-2a reporter activity | 786-0 RCC cells HIF-2a reporter, luciferase luminescence, overnight | inhibition, % at 18.8 µM | 360,000 compounds, 0.72% hits | AID 624352;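 active = inhibition of the luminescence signal of 40% or more relative to plate controls, in a single-dose primary screen at 18.75 µM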
Numbers without * were called inactive.

`COc1cc(C(C)=O)ccc1OCC(O)Cn1nc(C)c(Br)c1C` (stereo not drawn) gave KKLEB tox -6.7, CF NFkB block 0.4, MITF TRPM1 inh -6.4, Peg3 prom inh -16.2, LMP1 NFkB inh 62.1* and HIF-2a inh -27.3.
`CN(C(=O)c1cccc(NC(=O)Cc2ccc(NC(=O)C3CCCN(C(=O)C4CC4)C3)cc2)c1)C1CCCCC1` (stereo not drawn) gave KKLEB tox 8.4, CF NFkB block -11.7, MITF TRPM1 inh 1.7, Peg3 prom inh -4.2, LMP1 NFkB inh -9.1 and HIF-2a inh -8.9.
`Cc1ccc(-c2cc(C(=O)N/N=C/c3c(C)nn(-c4ccccc4)c3C)n[nH]2)s1` gave KKLEB tox -23.0, CF NFkB block 57.1*, MITF TRPM1 inh 23.4, Peg3 prom inh 3.5, LMP1 NFkB inh 3.6 and HIF-2a inh -11.2.
Screening COC(=O)c1c(C)[nH]c(C(=O)COC(=O)CCc2ccc(OC)c(OC)c2)c1C returned KKLEB tox 0.8, CF NFkB block -14.2, Peg3 prom inh 26.0, LMP1 NFkB inh 1.2 and HIF-2a inh 8.4.
For C[C@@H]1CN([C@@H](C)CO)C(=O)CCCn2nncc2CO[C@@H]1CN(C)C(=O)Nc1cccc(C(F)(F)F)c1 the results were KKLEB tox 10.2, CF NFkB block 10.1, Peg3 prom inh -12.3, LMP1 NFkB inh 5.0 and HIF-2a inh -16.8.
`Cc1nnc(NCc2n[nH]c(=O)c3ccccc23)c2ccccc12` gave KKLEB tox 4.5, CF NFkB block -8.8, MITF TRPM1 inh 20.0, Peg3 prom inh 106.4*, LMP1 NFkB inh -6.6 and HIF-2a inh -41.7.
`CN(C)CC/C=C1\c2ccccc2Sc2cc(F)c(Cl)cc21` gave KKLEB tox 5.0, CF NFkB block 11.7, MITF TRPM1 inh -78.8, Peg3 prom inh 61.6*, LMP1 NFkB inh -1.6 and HIF-2a inh 13.1.
Screening O=C(N1CCOCC1)N1CCN(S(=O)(=O)c2ccc(Cl)cc2)C1 returned KKLEB tox -3.4, CF NFkB block -1.1, MITF TRPM1 inh 4.4, Peg3 prom inh 20.2, LMP1 NFkB inh 44.1* and HIF-2a inh 15.9.
CCCC(C)Sc1nc2c([nH]1)c(=S)n(C)c(=O)n2C (stereo not drawn) was read as KKLEB tox -0.1, CF NFkB block -0.8, MITF TRPM1 inh 14.8, Peg3 prom inh 16.1, LMP1 NFkB inh 3.9 and HIF-2a inh -5.6.
`COc1ccc(-c2cc(C(=O)N(C)CC(=O)Nc3ccccc3C(F)(F)F)c3ccccc3n2)cc1OC` gave KKLEB tox -14.8, CF NFkB block -6.7, MITF TRPM1 inh -0.6, Peg3 prom inh 44.2, LMP1 NFkB inh 6.1 and HIF-2a inh 0.0.
For CCOc1ccc(N2CC(O)=C(c3nc4ccccc4c(=O)[nH]3)C2=N)cc1 the results were KKLEB tox 3.6, CF NFkB block -19.2, MITF TRPM1 inh -10.2, Peg3 prom inh 4.0, LMP1 NFkB inh 45.8* and HIF-2a inh 2.8.
`CCN1CCN(c2ccc(S(=O)(=O)N3CCCCC3)cc2NC(=O)/C=C/c2cccc(OC)c2OC)CC1` gave KKLEB tox 11.3, CF NFkB block 5.0, MITF TRPM1 inh 78.0*, Peg3 prom inh 68.4*, LMP1 NFkB inh -7.3 and HIF-2a inh 14.8.
For C#CCOCC1CN(C)C(=O)O1 (stereo not drawn) the results were KKLEB tox -7.9, CF NFkB block 29.4, Peg3 prom inh 4.0, LMP1 NFkB inh 0.1 and HIF-2a inh 11.1.
`COC(=O)[C@@]12C[C@@H](CC(=O)N3CCN(C(=O)C4CC4)CC3)C(=O)N(Cc3ccccc3)C1=CCC(C)(C)C2` gave HIF-2a inh 4.9.
Screening Cc1ccc(NC(=S)NNC(=S)Nc2cccc(C(F)(F)F)c2)cc1 returned KKLEB tox -21.5, CF NFkB block 2.6, MITF TRPM1 inh -20.7, Peg3 prom inh -9.9, LMP1 NFkB inh -25.4 and HIF-2a inh -51.2.
COc1ccc(-n2nnnc2C(c2cccc(OC)c2OC)N2CCN(C/C=C/c3ccccc3)CC2)cc1 (stereo not drawn) was read as KKLEB tox 1.2, CF NFkB block 5.0, Peg3 prom inh -27.0 and HIF-2a inh -21.7.
`O=C(O)c1[nH]c(-c2ccccc2)c2c1C(=O)N(C1CC1)C2=O` gave KKLEB tox -2.2, CF NFkB block 0.5, Peg3 prom inh 10.0 and HIF-2a inh 11.1.
Cc1cc2ccccn2c1C(=O)c1cccc([N+](=O)[O-])c1 was read as KKLEB tox -8.4, CF NFkB block 12.8, MITF TRPM1 inh 11.5, Peg3 prom inh 8.1, LMP1 NFkB inh -2.6 and HIF-2a inh -2.9.
For Cc1cc(=O)oc2cc(Oc3ncccn3)ccc12 the results were KKLEB tox 7.7, CF NFkB block -6.8, MITF TRPM1 inh -14.4, Peg3 prom inh -14.0, LMP1 NFkB inh 44.9* and HIF-2a inh -10.2.
For CCCCCCCCN1C(=O)[C@H](CC(=O)N2CCN(C(=O)c3ccco3)CC2)C[C@@]2(C(=O)OC)CC(C)(C)CC=C12 the results were HIF-2a inh 1.7.
O=C(CC(=O)NN=Cc1ccc2c(c1)CCC2)NN=Cc1ccc2c(c1)CCC2 was read as KKLEB tox -23.5, CF NFkB block -9.9, MITF TRPM1 inh -8.2, Peg3 prom inh -0.8, LMP1 NFkB inh 1.9 and HIF-2a inh -10.9.
COc1ccc(CC(N)c2csc(NC(=O)Nc3ccc(F)cc3)n2)cc1 (stereo not drawn) was read as KKLEB tox 4.8, CF NFkB block -9.6, Peg3 prom inh 54.9* and HIF-2a inh 9.8.
`COc1ccccc1/C=C/C(=O)Nc1cccnc1Cl` gave KKLEB tox -10.8, CF NFkB block 13.4, MITF TRPM1 inh -66.0, Peg3 prom inh -203.6, LMP1 NFkB inh -14.5 and HIF-2a inh -240.1.
For COc1ccc(C2CCCCC2SCC(=O)O)cc1OC (stereo not drawn) the results were KKLEB tox -4.3, CF NFkB block -3.4, Peg3 prom inh 5.3, LMP1 NFkB inh -0.9 and HIF-2a inh 4.9.
`CC(=NNC(=S)N1CCCCCC1)c1cccc2cccnc12` gave KKLEB tox 3.3, CF NFkB block -7.2, MITF TRPM1 inh 50.6, Peg3 prom inh 0.2, LMP1 NFkB inh 52.3* and HIF-2a inh -14.8.
Screening CCc1nc2ccc(C(=O)Nc3cc(-c4ccccc4)ccc3OC)cn2c1N(C)Cc1nccs1 returned KKLEB tox -35.1, CF NFkB block 45.0, Peg3 prom inh 67.5* and HIF-2a inh -9.7.
COc1ccc(/C=C2/CCC(CN3CCOCC3)C2=O)cc1 (stereo not drawn) was read as KKLEB tox -54.6*, CF NFkB block 65.5*, MITF TRPM1 inh 99.1*, Peg3 prom inh 100.5*, LMP1 NFkB inh 86.4* and HIF-2a inh 87.1*.
CCc1ccc(C2=NN(c3ccc(S(N)(=O)=O)cc3)C(c3ccc(F)cc3)C2)cc1 (stereo not drawn) was read as KKLEB tox -8.6, CF NFkB block -2.0, MITF TRPM1 inh -1.7, Peg3 prom inh 67.0*, LMP1 NFkB inh 11.0 and HIF-2a inh -21.6.
